PubChem BioAssay (NCATS)
Values joined by “and” are separate entries in the source; they are usually repeats but may differ in a detail not shown here. Identical values can stand only once. Results filed as inconclusive are left out. Active and inactive are the calls of the source. Unless noted, calls come from the whole dose curve; as a rule, active = well fitted curve in the direction sought with a large enough effect; inconclusive = small, poorly fitted or top-dose-only effect, or another doubt; inactive = no such curve, though single readings can be large; an effect the other way counts as inactive or inconclusive.

How the values were obtained:
[1] = target: Tyrosine-protein kinase Yes (Homo sapiens) (UniProt P07947); assay: qHTS for small molecule inhibitors of Yes1 kinase: Primary Screen (AID 686947);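 note: plate controls were DMSO with enzyme for no effect and no-enzyme DMSO wells for full effect; nearly all actives have a fitted effect of over 60% in size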
How it was run: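 ADP-Glo luminescence readout; final 4 nM Yes1, 0.1 mM ATP, 0.3 mg/mL poly(E4Y), Tris pH 7.5, MgCl2, DTT, Brij-35. 20 min compound preincubation, 60 min reaction at RT. Normalized to DMSO wells with and without enzyme.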

[2] = qHTS for small molecule inhibitors of Yes1 kinase: Counter Assay (AID 686950);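 note: no kinase present so only ADP-Glo detection of a fixed ADP amount is tested; luminescence from ADP-Glo reporting ADP in a fixed ATP and ADP mixture; 0% = DMSO wells with ATP plus ADP and -100% = ATP-only wells without ADP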
How it was run: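 Enzyme-free detection counter-screen: compounds preincubated 20 min in buffer, then 0.08 mM ATP plus 0.02 mM ADP added for 60 min at room temperature; ADP-Glo luminescence. Buffer 50 mM Tris pH 7.5, 10 mM MgCl2, 150 mM NaCl; normalized to ATP+ADP and ATP-only controls.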

[3] = qHTS Assay for Identifying Gametocytocidal Compounds (AID 743244); note: potency is the fitted concentration of half-maximal effect;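 for max response: % is set by controls: 0 for no effect and ±100 for the full control effect; actives lower the fluorescent signal which means gametocytes are killed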; details: P. falciparum 3D7 stage III-V gametocytes, alamarBlue, 72 h; max response: stronger effect = lower value
How it was run: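 A resazurin-based viability read-out was applied to mature P. falciparum gametocytes: 72 h compound treatment, then 24 h dye incubation, with falling fluorescence signalling gametocytocidal effect.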

[4] = qHTS profiling for inhibitors of Plasmodium falciparum (3D7) proliferation (AID 743322);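 note: infected erythrocytes exposed to compound for 72 h before lysis; 100% = DMSO vehicle wells and 0% = 0.29 µM artemisinin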; details: P. falciparum 3D7 proliferation; at 28.7 µM (top of the series)
How it was run: (§1)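 Erythrocytes infected with P. falciparum (0.3% parasitemia, 2.5% hematocrit) incubated with compounds 72 h at 37 C, 5% CO2. Lysis with saponin/Triton buffer containing SYBR Green I, overnight at room temperature in the dark; DNA fluorescence (485/535 nm) normalised to 0.29 uM artemisinin and DMSO.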

[5] = qHTS profiling for inhibitors of Plasmodium falciparum (DD2) proliferation (AID 743323; call rule not given here); details: lower = more inhibition; at 28.7 µM (top of the series)
How it was run: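 Parasite DNA quantified by SYBR Green fluorescence (ex 485, em 535 nm) after saponin/Triton lysis and overnight dark incubation. Cultures: 0.3% parasitemia, 2.5% hematocrit, 72 h, 37 C; data scaled between DMSO and 0.29 uM artemisinin.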

[6] = qHTS profiling for inhibitors of Plasmodium falciparum (HB3) proliferation (AID 743324); details: Plasmodium falciparum HB3 blood-stage proliferation; at 28.7 µM (top of the series);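 note: 100% = DMSO vehicle wells and 0% = artemisinin-treated control wells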
How it was run: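 P. falciparum HB3 grown in erythrocytes (0.3% parasitemia, 2.5% hematocrit final) with compound for 72 h at 37 C, 5% CO2. Parasite DNA detected by SYBR Green after saponin/triton lysis overnight; normalized to 0.29 uM artemisinin and DMSO.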

[7] = qHTS profiling of the MIPE4 collection as inhibitors of Plasmodium falciparum (3D7) proliferation (AID 743344; call rule not given here;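 note: scaled between DMSO vehicle wells and 0.29 µM artemisinin as full inhibition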); details: P. falciparum 3D7 in erythrocytes, SYBR Green DNA fluorescence, 72 h; at 28.5 µM (top of the series) unless noted
How it was run: as §1

[8] = qHTS profiling of the MIPE4 collection as inhibitors of Plasmodium falciparum (DD2) proliferation (AID 743345; call rule not given here); details: P. falciparum Dd2 in erythrocytes, SYBR Green DNA, 72 h; at 28.5 µM (top of the series) unless noted
How it was run: as §1

[9] = qHTS assay for environmental chemicals that activate the Aryl hydrocarbon Receptor (AhR) signaling pathway (AID 651777); details: 1A2-DRE human hepatoma cells, luciferase, 24 h; activation: stronger effect = higher value; note: % of control where 0% means no effect; nearly all actives have a fitted effect of over 15% in size
How it was run: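 Concentration–response screening used 1,200 1A2-DRE cells per well, 24 hr compound exposure (37 C, 5% CO2), and One-Glo luminescence as the AhR-driven CYP1A2 reporter signal.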

[10] = target: Arylsulfatase A (Homo sapiens) (UniProt P15289); assay: qHTS screen for enhancers of Arylsulfatase A (ASA1): LOPAC Validation Assay (AID 720538); details: outcome: dose series up to 57.5 µM
How it was run: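 First, ASA-I179S fibroblasts from an MLD patient adhered for 6 hrs. Next, compounds were added for 48h. Then pNCS substrate (0.5mM final) with lysis buffer reacted 14h at room temperature before NaOH stop and fluorescence measurement.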

[11] = qHTS assay for small molecule agonists of the antioxidant response element (ARE) signaling pathway measured by Nrf2-dependant transcriptional activity - cell viability counter screen (AID 720653; active = well fitted curve in the direction sought with a large enough effect in the repeat runs; an effect the other way counts as inactive or inconclusive; note: % is set by controls: 0 for no effect and ±100 for the full control effect); details: ARE-bla HepG2 viability, CellTiter-Glo ATP luminescence, 16 h; max response: stronger effect = lower value
How it was run: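 ARE-bla HepG2 cells treated with compounds for 16 h at 37C; this counter screen measures viability as intracellular ATP by CellTiter-Glo luminescence after 30 min at room temperature.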

[12] = target: Hexokinase-4 (Homo sapiens) + Glucokinase regulatory protein (Homo sapiens) (UniProt P35557+Q14397); assay: qHTS assay for inhibitors of recombinant human GCK-GKRP interaction: Diaphorase-coupled assay (AID 743205)
How it was run: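 Inhibitors of the GCK–GKRP complex relieve GKRP suppression of GCK, detected through a G6PDH–diaphorase cascade reducing resazurin. Human GST-GCK and FLAG-GKRP are used at 10 nM with 5 mM glucose and 0.4 mM ATP.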

[13] = qHTS assay for cell viability of HEK293 cells (AID 743288); details: ATP luminescence (CellTiter-Glo), 18 h; max response: stronger effect = lower value; note: % is set by controls: 0 for no effect and ±100 for the full control effect; nearly all actives have a fitted effect of over 50% in size
How it was run: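 The Tox21 protocol used parental HEK293 cells treated for 18 h at 37 C with compounds delivered by pintool; ATP-coupled luminescence after 30 min at room temperature gave viability.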

[14] = qHTS assay for cell viability of the p53RE-bla HCT-116 cell line (AID 743292); note: % is set by controls: 0 for no effect and ±100 for the full control effect; nearly all actives have a fitted effect of over 55% in size
How it was run: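 Compound-exposed HCT-116 (p53RE-bla) cells, 4,000 per well, were kept 16 h at 37 C following a 5 h preincubation. Cell number was estimated from total ATP by CellTiter-Glo luminescence read after 30 min at room temperature.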

[15] = target: Peroxisome proliferator-activated receptor alpha (Homo sapiens) (UniProt Q07869); assay: qHTS assay for small molecule agonists of the peroxisome proliferator-activated receptor alpha (PPARalpha) signaling pathway (AID 651778); details: PathHunter PPARalpha complementation, chemiluminescence, 6 h; stronger effect = higher value; note: % of control where 0% means no effect
How it was run: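 Enzyme-fragment complementation assay in which ligand-bound PPARalpha translocates and forms an active enzyme that generates chemiluminescence. Cells were plated overnight, exposed to compound for 6 hr at 37 C, and then given detection reagent for 60 min at room temperature.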

[16] = qHTS for compounds that reverse cellular toxicity of Amyloid beta (A-beta) peptide in yeast: LOPAC Validation Assay (AID 720559);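 note: plate controls were DMSO for no effect and equimolar ferric chloride plus clioquinol rescue for full effect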
How it was run: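 Activity is expressed relative to DMSO and an equimolar ferric chloride/clioquinol mix. Compounds were pinned into medium with A-beta-expressing yeast, grown 48 hr at 30 C, then read by absorbance at 600 nm.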

[17] = qHTS for Activators of Parkin Expression: LOPAC Validation Assay (NLuc Reporter) (AID 720572; note: potency is the fitted concentration of half-maximal effect;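 for activation: 0% = DMSO and 100% = positive control compound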)
How it was run: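 Neuronal cells with a Parkin promoter-driven FLuc/NLuc coincidence reporter were treated 24 h at 37 C in 7-point dose response (LOPAC). NLuc luminescence read after FLuc; signals normalized to DMSO and positive control (100%).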

[18] = qHTS for Activators of Parkin Expression: LOPAC Validation Assay (FLuc Reporter) (AID 720573; note: potency is the fitted concentration of half-maximal effect;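 for activation: 0% = DMSO and 100% = positive control compounds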)
How it was run: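 A neuronal cell line harbouring FLuc and NLuc reporters behind the Parkin promoter was exposed to compounds for 24 h. Firefly luciferase signal, measured after 10 min with detection reagent, was scaled to DMSO and positive-control wells.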

[19] = qHTS assay for small molecule antagonists of the retinoid-related orphan receptor gamma (ROR-gamma) signaling pathway - cell viability counter screen (AID 720652; active = well fitted curve in the direction sought with a large enough effect in the repeat runs; an effect the other way counts as inactive or inconclusive;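 note: CHO reporter cells with doxycycline-induced ROR-gamma expression; compound exposure lasted 16 hr before ATP read; % is set by controls: 0 for no effect and ±100 for the full control effect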)
How it was run: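 Cytotoxicity is quantified via intracellular ATP (CellTiter-Glo luminescence) in doxycycline-induced CHO ROR response element-luciferase reporter cells treated with compound for 16 hr at 37 C, 5% CO2.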

[20] = target: Nuclear receptor ROR-gamma (Homo sapiens) (UniProt P51449); assay: qHTS assay for small molecule antagonists of the retinoid-related orphan receptor gamma (ROR-gamma) signaling pathway (AID 651802);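 note: CHO cells with doxycycline-induced ROR-gamma expression; % is set by controls: 0 for no effect and ±100 for the full control effect; nearly all actives have a fitted effect of over 60% in size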
How it was run: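 Antagonism is scored as a fall in luminescence from a RORE-luciferase reporter in CHO cells expressing ROR under a TET-inducible promoter, measured 16hr after doxycycline induction in the presence of compound.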

Sequence of Peroxisome proliferator-activated receptor alpha (Homo sapiens) (Q07869 whole entry, looked up, the tested form may be a part): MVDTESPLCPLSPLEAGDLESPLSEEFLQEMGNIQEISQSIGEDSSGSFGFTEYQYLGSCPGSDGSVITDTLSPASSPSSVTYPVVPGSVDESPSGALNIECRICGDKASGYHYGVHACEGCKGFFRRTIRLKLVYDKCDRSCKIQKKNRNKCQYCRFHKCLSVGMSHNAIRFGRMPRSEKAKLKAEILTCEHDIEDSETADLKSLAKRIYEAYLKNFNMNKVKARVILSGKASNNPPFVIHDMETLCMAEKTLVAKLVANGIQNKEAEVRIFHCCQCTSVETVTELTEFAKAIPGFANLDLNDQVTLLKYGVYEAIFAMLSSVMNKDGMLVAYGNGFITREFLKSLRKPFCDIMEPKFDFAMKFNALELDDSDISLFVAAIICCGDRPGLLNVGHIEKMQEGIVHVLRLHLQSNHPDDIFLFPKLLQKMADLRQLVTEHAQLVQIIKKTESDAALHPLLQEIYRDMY
Sequence of Arylsulfatase A (Homo sapiens) (P15289 whole entry, looked up): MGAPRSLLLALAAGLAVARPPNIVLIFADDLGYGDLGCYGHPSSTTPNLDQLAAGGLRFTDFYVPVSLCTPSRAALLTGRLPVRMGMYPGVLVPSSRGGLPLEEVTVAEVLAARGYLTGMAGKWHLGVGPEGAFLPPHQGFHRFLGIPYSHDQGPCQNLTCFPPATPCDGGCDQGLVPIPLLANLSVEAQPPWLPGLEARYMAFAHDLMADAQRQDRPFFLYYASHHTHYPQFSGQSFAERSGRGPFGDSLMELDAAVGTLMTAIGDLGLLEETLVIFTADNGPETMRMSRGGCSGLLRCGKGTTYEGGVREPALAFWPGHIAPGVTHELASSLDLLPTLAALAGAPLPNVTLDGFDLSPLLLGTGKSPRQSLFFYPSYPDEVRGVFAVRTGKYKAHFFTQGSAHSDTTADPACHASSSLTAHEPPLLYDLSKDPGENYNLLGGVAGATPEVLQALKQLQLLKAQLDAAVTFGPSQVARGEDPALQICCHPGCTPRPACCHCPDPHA
Sequence of Hexokinase-4 (Homo sapiens) + Glucokinase regulatory protein (Homo sapiens) (P35557 whole entry, looked up): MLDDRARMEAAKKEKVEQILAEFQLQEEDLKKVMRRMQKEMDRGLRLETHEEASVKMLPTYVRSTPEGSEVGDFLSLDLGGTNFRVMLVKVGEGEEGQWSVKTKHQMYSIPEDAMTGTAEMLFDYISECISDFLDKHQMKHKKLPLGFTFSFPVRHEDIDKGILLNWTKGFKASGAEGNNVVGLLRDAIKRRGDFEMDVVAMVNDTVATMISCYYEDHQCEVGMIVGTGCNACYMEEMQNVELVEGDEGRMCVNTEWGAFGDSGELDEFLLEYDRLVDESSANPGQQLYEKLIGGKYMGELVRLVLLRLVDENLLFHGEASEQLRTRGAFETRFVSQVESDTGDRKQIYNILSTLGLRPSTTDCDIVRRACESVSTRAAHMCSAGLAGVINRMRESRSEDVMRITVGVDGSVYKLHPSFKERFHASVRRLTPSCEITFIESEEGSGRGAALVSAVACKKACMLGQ
Sequence of Hexokinase-4 (Homo sapiens) + Glucokinase regulatory protein (Homo sapiens) (Q14397 whole entry, looked up): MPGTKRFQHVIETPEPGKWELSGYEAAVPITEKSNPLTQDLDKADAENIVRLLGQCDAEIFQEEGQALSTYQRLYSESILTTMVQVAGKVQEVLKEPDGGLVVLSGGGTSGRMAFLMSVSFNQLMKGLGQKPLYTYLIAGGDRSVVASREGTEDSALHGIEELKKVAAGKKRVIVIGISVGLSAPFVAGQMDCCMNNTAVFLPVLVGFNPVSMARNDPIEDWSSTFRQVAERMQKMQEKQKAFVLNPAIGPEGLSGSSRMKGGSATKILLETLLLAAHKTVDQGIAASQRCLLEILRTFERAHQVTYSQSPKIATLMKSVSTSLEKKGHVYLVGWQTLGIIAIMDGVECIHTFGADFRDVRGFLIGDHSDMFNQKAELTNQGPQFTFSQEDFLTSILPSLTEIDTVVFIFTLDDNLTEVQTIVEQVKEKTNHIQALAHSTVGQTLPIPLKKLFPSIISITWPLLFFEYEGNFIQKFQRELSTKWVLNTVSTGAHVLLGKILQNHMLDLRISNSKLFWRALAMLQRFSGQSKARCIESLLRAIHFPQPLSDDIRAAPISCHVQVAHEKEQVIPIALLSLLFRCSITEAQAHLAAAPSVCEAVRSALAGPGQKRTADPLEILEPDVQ
Sequence of Tyrosine-protein kinase Yes (Homo sapiens) (P07947 whole entry, looked up): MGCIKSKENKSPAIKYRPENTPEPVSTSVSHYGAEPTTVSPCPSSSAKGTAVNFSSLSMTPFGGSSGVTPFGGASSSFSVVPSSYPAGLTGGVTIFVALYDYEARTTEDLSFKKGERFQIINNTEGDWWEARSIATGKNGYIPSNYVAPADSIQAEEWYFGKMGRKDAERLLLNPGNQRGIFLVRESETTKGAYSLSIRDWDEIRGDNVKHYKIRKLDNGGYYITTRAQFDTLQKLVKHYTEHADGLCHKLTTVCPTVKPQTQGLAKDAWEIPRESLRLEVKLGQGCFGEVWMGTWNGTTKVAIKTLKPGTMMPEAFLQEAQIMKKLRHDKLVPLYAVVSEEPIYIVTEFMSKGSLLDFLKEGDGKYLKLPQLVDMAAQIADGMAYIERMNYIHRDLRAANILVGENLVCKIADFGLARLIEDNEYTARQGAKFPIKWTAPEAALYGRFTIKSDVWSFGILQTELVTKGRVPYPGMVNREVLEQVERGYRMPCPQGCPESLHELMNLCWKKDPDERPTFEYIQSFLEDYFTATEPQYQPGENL
Sequence of Nuclear receptor ROR-gamma (Homo sapiens) (P51449 whole entry, looked up): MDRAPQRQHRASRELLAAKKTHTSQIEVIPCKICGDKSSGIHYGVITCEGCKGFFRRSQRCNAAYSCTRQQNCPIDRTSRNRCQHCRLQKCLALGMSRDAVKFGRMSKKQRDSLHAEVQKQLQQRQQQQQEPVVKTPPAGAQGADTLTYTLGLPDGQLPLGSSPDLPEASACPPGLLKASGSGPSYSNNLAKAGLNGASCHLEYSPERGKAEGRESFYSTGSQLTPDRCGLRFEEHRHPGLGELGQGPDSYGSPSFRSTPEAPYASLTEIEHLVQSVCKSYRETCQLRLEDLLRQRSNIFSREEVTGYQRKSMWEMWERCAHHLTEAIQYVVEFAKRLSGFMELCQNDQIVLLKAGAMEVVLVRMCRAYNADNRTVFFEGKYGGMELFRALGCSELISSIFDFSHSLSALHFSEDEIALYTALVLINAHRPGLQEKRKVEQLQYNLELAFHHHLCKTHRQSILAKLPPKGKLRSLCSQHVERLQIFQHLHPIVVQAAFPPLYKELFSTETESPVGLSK

CC(C)(C(=O)NCC(F)(F)C(F)(F)F)C(=O)N[C@@H]1C(=O)Nc2ccccc2-c2ccccc21
8.18%: parasite growth, % of DMSO control [7]
9.25%: parasite growth remaining, % of DMSO control (lower = more inhibition) [8]
5.09%: remaining parasite growth % (stronger effect = lower value) [4]
inactive: Potency [1] | outcome [2] | max response [3] 8.7%
-0.0337%: remaining proliferation (% of control), lower = more inhibition [6]
4.91%: activity, percent of control [5]

CC(C)OC(=O)C(C)(C)Oc1ccc(C(=O)c2ccc(Cl)cc2)cc1
inactive: activation [9] 2.52% | outcome [10] inactive; inhibitor; fitted 0.151 uM | max response [11] 3.55% | outcome [12] | max response [3] 7.26% and 15.7% | max response [13] -17.2% | Potency [14]

O=c1cc(-c2ccc(O)cc2)oc2cc(O)cc(O)c12
active: Potency [17] 16.4 µM | Potency [18] 3.26 µM
42.9%: parasite growth remaining, % of DMSO control (lower = more inhibition) [8]
7.22%: parasite growth, % of DMSO control [7]
inactive: max response [15] -4.82% and -0.91% | outcome [10] | outcome [16] | Potency [19] | max response [11] -5.98% and -9.88% | outcome [12] | max response [3] 0.431% | max response [13] -29.2% and -22.7% | Potency [14]

CC(=O)N[C@@H](CS)C(=O)O
inactive: activation [9] -0.0175% | max response [15] -0.248% | outcome [10] | outcome [16] | Potency [17] | Potency [18] | max response [11] 3.38% | outcome [12] | max response [3] 4.68% and -17% | max response [13] -3.84% | Potency [14]

O=C(O)c1cc(-c2ccccc2)nc2ccccc12
inactive: activation [9] 4.06% | max response [15] -3.44% | max response [11] -16.1% | max response [3] 4.65% and 33.8% | max response [13] -15% | Potency [14]

COc1cc2nc(-c3ccc(N4CCN(C)CC4)cc3)nc(NCCN3CCOCC3)c2cc1OC
inactive: Potency [1] | outcome [2]
-0.313%: activity, percent of control [5]
4.83%: parasite growth remaining, % of DMSO control (lower = more inhibition) [8]
-0.898%: remaining proliferation (% of control), lower = more inhibition [6]
active: Potency [3] 11.8 µM
-1.55%: remaining parasite growth % (stronger effect = lower value) [4]

CCn1cc(C(=O)O)c(=O)c2ccc(C)nc21
inactive: max response [15] -3.78% and -0.0141% | Potency [20] | outcome [10] | outcome [16] | Potency [17] | Potency [18] | Potency [19] | max response [11] 11.7% and 3.46% | max response [3] 5.72% and 15.6% | max response [13] 1.7% and -2.87% | Potency [14]
